Each sequence was assayed against ETFB (assay: pooled miR-30 sensor sort-seq; sequence = guide strand). Settings: shRNA.
TTCATGGAGTGCTTCACACCAT gave a sensor-assay potency score (higher = more potent) of 0.145. TCTGGTTACAGTCATCATCGAT showed a sensor-assay potency score (higher = more potent) of -0.57. With TCCACTTTCAACTTGTCCCCCT the sensor-assay potency score (higher = more potent) was -0.169. TCAGCTGTCACCACAGCTGGCA was tested, and the sensor-assay potency score (higher = more potent) was -0.558. For TCGGTCTGCACCCATGGCCAGG, the sensor-assay potency score (higher = more potent) was -1.71. In the case of AATCCAGCTGTCATCTGCCCTG, the sensor-assay potency score (higher = more potent) is reported as -0.828. In the case of ACACTGATCACAGAGAGCTTGG, the sensor-assay potency score (higher = more potent) is reported as -0.751. TTGATCACCTCGATCTTCTTCT showed a sensor-assay potency score (higher = more potent) of 0.521. With TCCCGCTCCACTTTCAACTTGT the sensor-assay potency score (higher = more potent) was -0.247. Sequence TTCTCCTTCTCTGCCAGCTTGG has a sensor-assay potency score (higher = more potent) of -1.27. ATCACCTCGATCTTCTTCTTCT showed a sensor-assay potency score (higher = more potent) of -0.543. Sequence AAGCGTTCTGCTTCTGCTGGGG has a sensor-assay potency score (higher = more potent) of -0.0454. In the case of AAGAAATCCAGCTGTCATCTGC, the sensor-assay potency score (higher = more potent) is reported as 0.386. TTGGGCAGCGTGGCGTAGCGGG was tested, and the sensor-assay potency score (higher = more potent) was -1.13. TTTCAACTTGTCCCCCTCCAGC showed a sensor-assay potency score (higher = more potent) of -1.21. TCTCCTTGAGCCGCACAGCCTC was tested, and the sensor-assay potency score (higher = more potent) was -1.05. Work on TGGAGGTCAGGTCCACACCCAG yielded a sensor-assay potency score (higher = more potent) of -1.98. Sequence ACAGTCATCATCGATGGCCTGT has a sensor-assay potency score (higher = more potent) of -0.63. Sequence TTCTTGGCTTTCATGATGTTGG has a sensor-assay potency score (higher = more potent) of -0.962. TCGATCTTCTTCTTCTTGGCTT was tested, and the sensor-assay potency score (higher = more potent) was -0.249. In the case of TCGTCTCCTGGCACTGTGCAGG, the sensor-assay potency score (higher = more potent) is reported as -1.37. For TCCGTGACCACACCGGTCCTGT, the sensor-assay potency score (higher = more potent) was -1.31.

Each sequence was assayed against ETS1 in the same assay as above. Settings: shRNA.
Work on TTCTTTAGTGAAACCACTGAAA yielded a sensor-assay potency score (higher = more potent) of -0.218. TGAGACATCATTTCTTTGCTGC gave a sensor-assay potency score (higher = more potent) of 0.679. In the case of TATCGTAGCTCTCTATGCTTTC, the sensor-assay potency score (higher = more potent) is reported as -0.783. ATCTGCACATTCCATATCCGGG gave a sensor-assay potency score (higher = more potent) of -1.42. Sequence TAGCTAATGAAGTAATCCGAGG has a sensor-assay potency score (higher = more potent) of -1.48. TAGTCCTCTGAGTCGAAGCTGT gave a sensor-assay potency score (higher = more potent) of -0.809. For TATGCTTTCAAAAGAGTCCTGG, the sensor-assay potency score (higher = more potent) was 0.343. With TTTTGTCGTAATAGTAGCGTAG the sensor-assay potency score (higher = more potent) was -0.397. For TTTGATAGCAAAGTAGTCATTC, the sensor-assay potency score (higher = more potent) was -0.303. Work on ATAGCTAATGAAGTAATCCGAG yielded a sensor-assay potency score (higher = more potent) of -0.147. AAGACTGACAGGATTTATCAGT showed a sensor-assay potency score (higher = more potent) of -0.516. For TTTATCAGTGAGTAATTCCAGA, the sensor-assay potency score (higher = more potent) was -0.449. Work on TTGATATGGTTTCACATCCTCT yielded a sensor-assay potency score (higher = more potent) of -1.06. TAGAGTGATAGGTAAATAGTTC showed a sensor-assay potency score (higher = more potent) of -0.916. In the case of TTGTTTGATAGCAAAGTAGTCA, the sensor-assay potency score (higher = more potent) is reported as -0.385. TTTTTGTCGTAATAGTAGCGTA showed a sensor-assay potency score (higher = more potent) of -0.88. TAACTTGATATGGTTTCACATC showed a sensor-assay potency score (higher = more potent) of -1.41. TTCTGCAAGGTGTCTGTCTGGA showed a sensor-assay potency score (higher = more potent) of 0.532.

— the OligoGym collection
Further: reference of the scale not given here.
